Compounds with a hit are over-represented: about 2.2% of the library has one in this group of screens.
TGFb SMAD3 inh = blocks TGF-b signaling; HepG2 CAGA-GFP TGF-b/SMAD3 reporter, GFP fluorescence, 18 h; TGF-beta stimulated, 500 pg/mL final; Potency, µM (series often up to 46.1 µM), usual class: inhibitors; actives 1.2% (n = 410,000); AID 588855; further: nearly all actives have a fitted effect of over 65% in size
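HEPG2 CAGA-GFP reporter cells (1000/well, DMEM with 1% FBS) received compounds, then recombinant TGF-beta at 500 pg/mL final for 18 hours at 37 degrees C. Per-cell GFP summed per well was normalised to unstimulated and stimulated DMSO controls before curve fitting.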
ATXN viability = cell viability loss in ATXN counter-screen | S2 cells (HEK-293 line with an ATXN2-luciferase reporter) viability, CellTiter-Fluor protease fluorescence, 24 h | Potency, µM (titrated, usually from 56.7 µM), actives largely listed as cytotoxic | actives 0.49% (n = 400,000) | AID 651635; further: nearly all actives have a fitted effect of over 40% in size
HepG2 tox = HepG2 cytotoxicity, counter-screen for TGF-b inhibitors; HepG2 CAGA-GFP viability, ATP luminescence, 18 h; Potency, µM (top dose mostly 46.1 µM), usual class: cytotoxic; actives 0.76% (n = 410,000); AID 588856
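CellTiter-Glo luminescence gave cytotoxicity after 18 hours at 37 degrees C. The cells were HepG2 CAGA-GFP in 1% FBS DMEM, stimulated with 500 pg/mL TGF-beta after compound addition. %Activity was normalised to no-cell wells (complete cell-killing) and DMSO (no toxicity), and curves were fitted and classified.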
ATXN2 expr inh = reduces ATXN2 reporter expression in HEK-293 cells; HEK-293 ATXN2-luciferase reporter, luminescence, 24 h; Potency, µM (series often up to 57 µM), actives largely listed as inhibitors; actives 0.72% (n = 360,000); AID 1745845; further: nearly all actives have a fitted effect of over 55% in size
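qHTS (up to 57 uM final) was run with 24 h compound exposure of reporter cells at 37 °C. Each well was multiplexed: SteadyGlo luminescence measured ATXN2-luciferase expression after a fluorogenic Gly-Phe-AFC viability readout (25 uM final).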
LDHA block = LDHA (human) enzyme inhibition; AID 1347041; activity change, % (values are at about 110 or 230 µM); purified LDHA, NADH/diaphorase-resazurin fluorescence; stronger effect = lower value; P00338; actives 0.15% (n = 480,000); in the data active means activity change below about -30%; inconclusive means mostly about -25% to -30%
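LDH5 2 nM; NADH 0.06 mM, pyruvate 0.2 mM; 200 mM Tris pH 7.4, EDTA, Tween-20; 5 min RT. Detection: diaphorase 0.133 mg/mL + resazurin 37 µM, fluorescence ex540/em590 at 0 and 20 min; normalized to enzyme-free and DMSO wells.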
IDH1 R132H inh = human IDH1 R132H inhibition; O75874; IDH1-R132H enzyme, NADPH consumption, diaphorase/resazurin fluorescence; Potency, µM (titrated, usually from 76.6 µM), most hits filed as inhibitors; actives 0.093% (n = 390,000); AID 602179; further: nearly all actives have a fitted effect of over 65% in size
Target sequence (O75874 whole entry R132H, stated change not applied): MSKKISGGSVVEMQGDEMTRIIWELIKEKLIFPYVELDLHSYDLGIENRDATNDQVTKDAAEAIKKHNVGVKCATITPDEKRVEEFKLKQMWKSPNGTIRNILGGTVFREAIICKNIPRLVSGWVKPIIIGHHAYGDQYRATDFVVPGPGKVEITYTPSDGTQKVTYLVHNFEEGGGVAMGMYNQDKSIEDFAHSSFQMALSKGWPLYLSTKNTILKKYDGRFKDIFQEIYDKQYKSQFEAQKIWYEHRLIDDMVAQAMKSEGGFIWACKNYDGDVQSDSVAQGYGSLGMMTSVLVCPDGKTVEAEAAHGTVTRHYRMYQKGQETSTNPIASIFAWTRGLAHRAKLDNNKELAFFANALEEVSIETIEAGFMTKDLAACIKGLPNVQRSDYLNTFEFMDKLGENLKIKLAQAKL
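IDH1-R132H (0.5 ug/mL dispensed) in pH 7.5 Tris buffer was preincubated 30 min with compound, then given a substrate mix of 0.016 mM NADPH and 2 mM alpha-KG for 80 min at room temperature; remaining NADPH was read by diaphorase/resazurin fluorescence.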
Each line names hits and unclear results; the compound was inactive in the other large screens. Unless noted, the call rests on the fitted dose curve; in most records, active means well fitted curve in the direction sought with a large enough effect; inconclusive means small, poorly fitted or top-dose-only effect, or another doubt; inactive means no such curve, though single readings can be large; an effect the other way counts as inactive or inconclusive.

CC[N+](CC)(CC)c1ccc(/C=C/c2ccnc3ccccc23)cc1	TGFb SMAD3 inh 2.51µM (no result: ATXN viability, ATXN2 expr inh, LDHA block, IDH1 R132H inh)
COc1cccc(/C=N/NC(=O)c2cnccn2)c1OC	HepG2 tox 12.6µM
CCN1CCN(CCCNC(=O)c2cc3c(s2)-c2ccccc2OC3)CC1	TGFb SMAD3 inh inconclusive, ATXN2 expr inh inconclusive
O=C(N/N=C/c1cn(-c2cccs2)nc1-c1ccccc1)c1ccccc1O	TGFb SMAD3 inh 11.2µM, ATXN viability inconclusive
CCN(C(=O)c1ccsc1)C1CC1	none (no result: TGFb SMAD3 inh, ATXN viability, HepG2 tox, ATXN2 expr inh, IDH1 R132H inh)
CCCOc1ccc(CN2C(=O)C(=O)c3cccc(C)c32)cc1	TGFb SMAD3 inh 16µM, IDH1 R132H inh inconclusive (no result: ATXN viability, ATXN2 expr inh)
CCCCn1c(/C=C/c2ccco2)nc2ccccc21	none
CCN(CC)CCNC(=O)c1cc2c(-c3ccc(Cl)cc3)nn(C)c2s1	TGFb SMAD3 inh 11.2µM, ATXN2 expr inh 28.2µM (no result: ATXN viability)
COc1ccccc1N1CCN(C(=O)CCC(=O)N2CCN(c3ccccc3OC)CC2)CC1	none (no result: ATXN2 expr inh)
Cc1cccc(Nc2nc(N)c([N+](=O)[O-])c(N3CC(C)OC(C)C3)n2)c1 (centres undefined)	ATXN viability inconclusive, IDH1 R132H inh inconclusive
CCOC(=O)C(C(C)=O)c1c(Br)c(O)c(O)c2c(C(=O)c3ccc(C)cc3)coc12 (centres undefined)	TGFb SMAD3 inh 10µM, ATXN viability inconclusive, ATXN2 expr inh 14µM
CCOC(=O)C1CCCN(C(=O)CSc2nnc(-c3ccc(C)cc3)n2N)C1 (centres undefined)	none (no result: TGFb SMAD3 inh, ATXN viability, HepG2 tox, ATXN2 expr inh, IDH1 R132H inh)
CC(=O)Nc1ccc(NC(=O)C2Cc3c(-c4ccc(Cl)cc4)ccnc3O2)cc1 (centres undefined)	none (no result: IDH1 R132H inh)
COc1ccc2c(c1)C(c1ccccc1)NC(=O)C2 (centres undefined)	HepG2 tox 11µM
O=C1C(Cl)=C(N2CCCCC2)C(=O)C(Cl)=C1c1cnc(N2CCCCC2)s1	ATXN viability inconclusive, ATXN2 expr inh inconclusive
CN(C)CCCNC(=O)C[C@H]1C[C@H](C(=O)N2CCOCC2)[C@@]2(CCC3CCCC3)c3[nH]c4cc(-c5ccco5)ccc4c3CCN2C1=O	TGFb SMAD3 inh inconclusive, ATXN2 expr inh 25µM (no result: ATXN viability)
CCOC(=O)C1CCN(c2ccc(-c3cccs3)nn2)CC1	HepG2 tox 7.1µM
O=C1c2ccccc2C(=O)N1CC1CCCO1 (centres undefined)	HepG2 tox 3.5µM
CC1(C(=O)NS(=O)(=O)c2cccc(OC(F)F)c2)CCN1C(=O)c1ccccc1 (centres undefined)	none (no result: IDH1 R132H inh)
Fc1ccc(-c2nnc(NC3=NCCCCC3)o2)cc1	HepG2 tox 13µM, ATXN2 expr inh 4µM
CN(CC(=O)Nc1ccc(OC(F)(F)F)cc1)C1CCCCC1	none
COc1cccc2c1C(=O)c1c(O)c3c(c(O)c1C2=O)C[C@@](O)(C(=O)CO)C[C@H]3O[C@H]1C[C@H](N)[C@H](O)[C@H](C)O1	ATXN2 expr inh 0.27µM (no result: TGFb SMAD3 inh, ATXN viability, HepG2 tox, LDHA block, IDH1 R132H inh)
CCCCN1/C(=C/c2ccc3ccccc3[n+]2CC)Sc2ccccc21	ATXN viability 15.8µM, ATXN2 expr inh inconclusive, LDHA block inconclusive
C[C@@H](C(=O)NCCc1ccccc1F)N1C(=O)N2CCc3c([nH]c4ccccc34)[C@@]2(C)C1=O	TGFb SMAD3 inh inconclusive, ATXN viability inconclusive
COc1ccc(N2C(=O)c3ccccc3NC23CCCC3)cc1	none
Clc1ccc(NCc2cccnc2)cc1	none
Cc1ccc(C(=O)CCS(=O)(=O)c2ccc(F)cc2)cc1	TGFb SMAD3 inh 15.8µM, HepG2 tox 12.6µM
Oc1ccc(Br)cc1C1C=C(c2ccc3c(c2)OCO3)NC(c2cccc(F)c2)N1 (centres undefined)	TGFb SMAD3 inh inconclusive (no result: ATXN viability, ATXN2 expr inh, IDH1 R132H inh)
C#CCN(C[C@@H]1[C@@H](OC(=O)Nc2cccs2)[C@@H](OC(=O)Nc2cccs2)Cn2c(=O)ccc(=O)n21)S(=O)(=O)c1ccc(C)cc1	TGFb SMAD3 inh 5.6µM, ATXN viability 3.5µM, HepG2 tox 5µM, ATXN2 expr inh 3.5µM
Cc1ccn2c(NC3CCCCC3)c(-c3cccc(SC4CCCCC4)c3)nc2c1	TGFb SMAD3 inh inconclusive, ATXN viability inconclusive, ATXN2 expr inh inconclusive
O=C(O)CSc1c2c(nc3cc(C(=O)N4CCCC4)ccc13)CCCC2	none

Bioassay records from PubChem BioAssay.
